Only some compounds are listed: those with a hit (about 3.3% of all), similar ones and a draw of the others.
Vaccinia Venus = inhibitors of vaccinia virus (Venus reporter); Vaccinia virus Venus reporter expression, fluorescence; Potency, µM (top dose mostly 36.5 µM), usual class: inhibitors; 330,000 compounds, 0.46% hits; calls by dose curve; tested in A549 cells; note: nearly all actives have a fitted effect of over 30% in size
HCV inhibitor = inhibitors of hepatitis C virus infection | Huh7.5.1 HCVcc-Cre infection, luciferase reporter, 44 h | Potency, µM (series often up to 41.8 µM), usual class: inhibitors | 340,000 compounds, 3.4% hits | AID 651820; active = well fitted inhibition curve with a large enough effect; inconclusive = small, poorly fitted or top-dose-only effect, or another doubt; inactive = no such curve, though single readings can be large or run the other way
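Antiviral activity was scored by luciferase reporter output from cells infected with HCVcc-Cre (~0.5 moi) in presence of compound, 44 h infection period, cells seeded 1,000/well 4 h prior.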
VACV mCherry inh = vaccinia inhibition (mCherry reporter). Vaccinia virus mCherry reporter infection, fluorescence. Potency, µM (titrated, usually from 36.5 µM), hits mostly inhibitors. 310,000 compounds, 0.63% hits. AID 720579; calls by dose curve; tested in A549 cells; note: nearly all actives have a fitted effect of over 35% in size
Numbers stand for hits; – = inactive; ? = inconclusive; · = no result given.

SMILES	Vaccinia Venus	HCV inhibitor	VACV mCherry inh
CCN(C(=O)c1cc2c(s1)-c1ccccc1OC2)c1cc(OC)ccc1OC	–	13µM	–
COc1ccc(C(=O)C(CCCCC(CN(C)C)C(=O)c2ccc(OC)cc2)CN(C)C)cc1 (stereo not drawn)	–	3.5µM	–
Cc1ccc(S(=O)(=O)N(C)c2ccc(C(=O)Nc3ccccn3)cc2)cc1	–	–	–
N=c1n(N)c2ccccc2n1CC(=O)c1ccc(Br)cc1	–	13µM	–
CCCn1nc(NC(=O)c2cccs2)c2cc3cc(OC)ccc3nc21	–	10µM	?
NC(=O)c1ccc[n+](CC(=O)c2ccc(NC(=O)c3ccccc3)cc2)c1	–	–	–
COc1ccc(CNC(=O)Cc2ccc(NC(=O)N3CCSc4ncccc43)cc2)cc1OC	–	·	–
CC(C)c1nc(N2CCN(C(=O)c3ccccc3)CC2)c(C#N)c2c1COC(C)(C)C2	–	?	–
COCCN1Cc2cccc(C(=O)Nc3ccc(C(=O)OC)cc3)c2C1=O	–	·	–
CCC1Nc2ncnc(N3CCN(c4ccccc4)CC3)c2N(Cc2ccc(OC)cc2)C1=O (stereo not drawn)	–	2.8µM	–
CC(C)(C)c1ccc(C(=O)NCCC(=O)Nc2ccc3c(c2)OCCO3)cc1	–	–	–
O=C(OCc1cccc(Cl)c1)c1cc(S(=O)(=O)N2CCCCC2)ccc1N1CCOCC1	–	11.2µM	–
Cc1[nH]c2ccc(C(=O)OC(C)C(=O)NC3CCCCC3C)cc2c1C (stereo not drawn)	·	22µM	·
O=C(Nc1sc2c(c1C(=O)NCC1CCCO1)CCC2)c1cc(=O)c2ccccc2o1 (stereo not drawn)	–	·	–
COCCN(C(=O)c1ccc(N2CCCC2=O)cc1)c1c(N)n(Cc2ccccc2)c(=O)[nH]c1=O	·	–	·
Cc1cc(C)nc(N(C#N)CC(=O)N(c2ccccc2)C(C)C)n1	–	–	·
COc1ccc(OC)c(NC(=O)COC(=O)c2c3c(nc4ccccc24)CCCC3)c1	·	0.89µM	·
CC1CCc2sc(C(=O)N3CCC(C(N)=O)CC3)cc2C1 (stereo not drawn)	·	–	·
CCC1Nc2ncnc(N3CCOCC3)c2N(Cc2ccc(OC)cc2)C1=O (stereo not drawn)	–	–	–
CCCCCCCCN1[C@@H](CC(=O)OC)c2ccc(/C=C/C(=O)OC)cc2S1(=O)=O	–	·	–
CC(=O)N1CCN(C(=O)c2cccc(S(=O)(=O)N3c4ccccc4CC3C)c2)CC1 (stereo not drawn)	–	–	–
COc1ccc(C2C(=O)N(C3CCC(C)CC3)CC(=O)N2C2CCCC2)cc1OC (stereo not drawn)	–	·	–
Cc1ccc2nc(-c3ccc(-c4cccc(Cl)c4)cc3)c(NCc3ccccc3)n2c1	–	–	–
C=CC[n+]1c(-c2ccc(OCC)cc2)csc1NNC(=O)Nc1ccccc1	?	7.1µM	–
CN(c1ccccc1)S(=O)(=O)c1cccc(C(=O)NCC(c2cccs2)N2CCOCC2)c1 (stereo not drawn)	–	·	–
SMILES	Vaccinia Venus	HCV inhibitor	VACV mCherry inh
COC(=O)[C@]1(C)N[C@H](CN(C)C(=O)c2ccc(C)cc2)[C@@H]2C(=O)N(C)C(=O)[C@@H]21	–	–	–
O=c1[nH]c(=O)n(CCOc2ccc(Cl)cc2)cc1Br	–	–	·
COc1ccc(C2C(C#N)=C(N)N(c3sc4c(c3C#N)CCCC4)C3=C2C(=O)CC(C)(C)C3)cc1 (stereo not drawn)	·	7.9µM	·
COc1ccc(OC)c(C(=O)c2ccc(C(=O)Nc3ccc(NC(C)=O)cc3)cc2)c1	–	·	–
CCN1CCCC1CNC(=O)c1ccc2c(c1)NC(=O)/C(=C\c1ccccc1Cl)S2 (stereo not drawn)	–	·	–
COc1ccccc1CNC(=O)COC(=O)c1c(C)nn(-c2ccccc2)c1Cl	·	11µM	·
Cc1ccc(-n2ncc(C(=O)NC3CCCCC3)c2C2CCN(C(=O)OC(C)(C)C)CC2)cc1	–	·	–
CC(=NNC(=S)N1CCCCC1)c1cccc(C)n1	?	–	0.32µM
CN(CC(=O)NCCc1ccc(S(N)(=O)=O)cc1)Cc1c(F)cccc1Cl	–	–	–
N#CCSc1ccc(S(=O)(=O)N2CCOCC2)cn1	–	–	–
CCOC(=O)c1c(NC(=S)N2CCOCC2)sc(C)c1C	–	–	–
COc1ccc(CNCCC(c2ccc(OC(C)C)cc2)c2ccccc2OC)cc1OC (stereo not drawn)	–	12.6µM	–
Cc1cccc(C(=S)N2CCOCC2)n1	·	–	·
COC(=O)c1[nH]c2ccccc2c1NC(=O)CN1CCN(C/C=C/c2ccccc2)CC1	?	11µM	–
CN1CCc2nc(SCC(=O)OC(C)(C)C)c(C#N)cc2C1	–	4µM	?
Cc1ccc(C(=O)Nc2ccc(NC(=O)c3ccccc3Cl)c(C)c2)cc1	–	·	–
CCc1nn(CC(=O)NCCCOC)c(=O)c2cc3ccccc3n12	–	·	–
COc1ccc(/C=N/NS(=O)(=O)c2ccccc2)cc1OS(=O)(=O)c1ccccc1	–	–	·
O=C(Cn1c(=O)n(Cc2ccco2)c(=O)c2sc3ccccc3c21)Nc1ccccc1C(F)(F)F	–	·	?
CCOc1ccccc1NC(=O)c1cnc(N2CCOCC2)c2ccccc12	–	·	–
CCCCC(=O)Nc1cccc(NC(=O)c2ccc3c(c2)OCO3)c1	·	2.82µM	·
COc1cccc2sc(N(Cc3cccnc3)C(=O)c3ccc(S(=O)(=O)N(C)C)cc3)nc12	–	·	–

From PubChem BioAssay
